Measured values: PubChem BioAssay AID1159580 (chemical genetic matrix, 2015)
The campaign covered roughly 5,500 compounds. About 2,000 (36%) were called active. Another 18% or so got no clear call; they are omitted. Cut-off read from the data, not from the text of the source: active = normalized growth mostly below about 0.91 (no sharp cut-off); inconclusive = no clear call, values can overlap the other calls; inactive = mostly above about 0.92. The list shows a part of the results.

Test: chemical genetic growth profiling, strain panel (AID 1159580);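 note: tested at 20 µM; growth read once vehicle control cultures reached saturation at 30 °C; 1 = growth at the plate median or of vehicle wells; lower values mean less growth of the strain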
Conditions: growth OD

Measured: normalized growth

COc1ccc(-c2cc(=O)c3ccccc3o2)cc1
active: S. cerevisiae deletion strains, locus YKL009W, strain mrt4, active compounds read low 0.824 | S. cerevisiae deletion strains, locus YKL068W, active compounds read low 0.93 | S. cerevisiae deletion strains, locus YKL085W, strain MDH1 (second series), active compounds read low 0.914 | S. cerevisiae deletion strains, locus YKL085W, strain MDH1, active compounds read low 0.914 | S. cerevisiae deletion strains, locus YKL160W, strain elf1, active compounds read low 0.742 | S. cerevisiae deletion strains, locus YKR001C, strain vps1, active compounds read low 0.354 | S. cerevisiae deletion strains, locus YKR026C, strain gcn3, active compounds read low 0.92 | S. cerevisiae deletion strains, locus YKR091W, strain srl3, active compounds read low 0.93 | S. cerevisiae deletion strains, locus YLL001W, strain dnm1, active compounds read low 0.763 | S. cerevisiae deletion strains, locus YLL026W, active compounds read low 0.9 | S. cerevisiae deletion strains, locus YLL041C, strain sdh2, active compounds read low 0.927 | S. cerevisiae deletion strains, locus YLR027C, strain aat2, active compounds read low 0.84 | S. cerevisiae deletion strains, locus YLR039C, strain RIC1, active compounds read low 0.405 | S. cerevisiae deletion strains, locus YLR058C, strain SHM2, active compounds read low 0.741 | S. cerevisiae deletion strains, locus YLR102C, strain apc9, active compounds read low 0.916 | S. cerevisiae deletion strains, locus YLR221C, strain rsa3, active compounds read low 0.749 | S. cerevisiae deletion strains, locus YLR258W, strain gsy2, active compounds read low 0.823 | S. cerevisiae deletion strains, locus YLR262C, strain YPT6 (second series), active compounds read low 0.538 | S. cerevisiae deletion strains, locus YLR262C, strain YPT6, active compounds read low 0.406 | S. cerevisiae deletion strains, locus YLR268W, strain sec22, active compounds read low 0.727 | S. cerevisiae deletion strains, locus YLR320W, strain mms22, active compounds read low 0.449 | S. cerevisiae deletion strains, locus YLR330W, strain CHS5, active compounds read low 0.659 | S. cerevisiae deletion strains, locus YLR342W, strain FKS1 (second series), active compounds read low 0.512 | S. cerevisiae deletion strains, locus YLR342W, strain FKS1, active compounds read low 0.861 | S. cerevisiae deletion strains, locus YLR371W, strain rom2, active compounds read low 0.834 | S. cerevisiae deletion strains, locus YLR384C, strain iki3, active compounds read low 0.916 | S. cerevisiae deletion strains, locus YLR418C, strain cdc73, active compounds read low 0.612 | S. cerevisiae deletion strains, locus YML016C, strain PPZ1, active compounds read low 0.89 | S. cerevisiae deletion strains, locus YML032C, strain rad52, active compounds read low 0.697 | S. cerevisiae deletion strains, locus YML120C, strain ndi1, active compounds read low 0.785 | S. cerevisiae deletion strains, locus YML124C, strain tub3, active compounds read low 0.922 | S. cerevisiae deletion strains, locus YMR058W, strain fet3, active compounds read low 0.804 | S. cerevisiae deletion strains, locus YMR078C, strain ctf18, active compounds read low 0.753 | S. cerevisiae deletion strains, locus YMR129W, active compounds read low 0.92 | S. cerevisiae deletion strains, locus YMR205C, strain PFK2, active compounds read low 0.668 | S. cerevisiae deletion strains, locus YMR223W, strain ubp8, active compounds read low 0.784 | S. cerevisiae deletion strains, locus YMR231W, strain pep5, active compounds read low 0.921 | S. cerevisiae deletion strains, locus YMR307W, strain GAS1, active compounds read low 0.397 | S. cerevisiae deletion strains, locus YNL067W, strain RPL9B, active compounds read low 0.688 | S. cerevisiae deletion strains, locus YNL071W, strain lat1, active compounds read low 0.48 | S. cerevisiae deletion strains, locus YNL153C, strain GIM3, active compounds read low 0.615 | S. cerevisiae deletion strains, locus YNL209W, strain ssb2, active compounds read low 0.873 | S. cerevisiae deletion strains, locus YNL233W, strain BNI4, active compounds read low 0.629 | S. cerevisiae deletion strains, locus YNL248C, strain rpa49, active compounds read low 0.833 | S. cerevisiae deletion strains, locus YNL271C, strain bni1, active compounds read low 0.884 | S. cerevisiae deletion strains, locus YNL298W, strain CLA4, active compounds read low 0.881 | S. cerevisiae deletion strains, locus YNL307C, strain MCK1, active compounds read low 0.136 | S. cerevisiae deletion strains, locus YNL322C, strain KRE1 (second series), active compounds read low 0.902 | S. cerevisiae deletion strains, locus YNL322C, strain KRE1, active compounds read low 0.792 | S. cerevisiae deletion strains, locus YNR049C, strain mso1, active compounds read low 0.914 | S. cerevisiae deletion strains, locus YNR052C, strain pop2, active compounds read low 0.853 | S. cerevisiae deletion strains, locus YOL147C, strain pex11, active compounds read low 0.819 | S. cerevisiae deletion strains, locus YOR001W, strain rrp6, active compounds read low 0.809 | S. cerevisiae deletion strains, locus YOR061W, strain CKA2, active compounds read low 0.851 | S. cerevisiae deletion strains, locus YOR069W, strain VPS5, active compounds read low 0.729 | S. cerevisiae deletion strains, locus YOR070C, strain gyp1, active compounds read low 0.818 | S. cerevisiae deletion strains, locus YOR080W, strain dia2, active compounds read low 0.906 | S. cerevisiae deletion strains, locus YOR083W, strain WHI5, active compounds read low 0.71 | S. cerevisiae deletion strains, locus YOR106W, strain vam3, active compounds read low 0.733 | S. cerevisiae deletion strains, locus YOR136W, strain idh2, active compounds read low 0.895 | S. cerevisiae deletion strains, locus YOR144C, strain elg1, active compounds read low 0.911 | S. cerevisiae deletion strains, locus YOR184W, strain ser1, active compounds read low 0.474 | S. cerevisiae deletion strains, locus YOR265W, strain rbl2, active compounds read low 0.879 | S. cerevisiae deletion strains, locus YOR270C, strain vph1, active compounds read low 0.328 | S. cerevisiae deletion strains, locus YOR290C, strain snf2, active compounds read low 0.689 | S. cerevisiae deletion strains, locus YPL051W, strain arl3, active compounds read low 0.674 | S. cerevisiae deletion strains, locus YPL078C, strain atp4, active compounds read low 0.695 | S. cerevisiae deletion strains, locus YPL240C, strain hsp82, active compounds read low 0.893 | S. cerevisiae deletion strains, locus YPL241C, strain CIN2, active compounds read low 0.839 | S. cerevisiae deletion strains, locus YPR119W, strain clb2, active compounds read low 0.93 | S. cerevisiae deletion strains, locus YPR163C, strain tif3, active compounds read low 0.543 | S. cerevisiae deletion strains, locus YPR167C, strain met16, active compounds read low 0.727 | S. cerevisiae deletion strains, strain wtn01, active compounds read low 0.816 | S. cerevisiae strains, strain wild type, active compounds read low 0.682
inactive: S. cerevisiae deletion strains, locus YJR066W, strain TOR1, active compounds read low 0.873 | S. cerevisiae deletion strains, locus YLR113W, strain HOG1, active compounds read low 1.06 | S. cerevisiae deletion strains, locus YLR357W, strain rsc2, active compounds read low 1.03 | S. cerevisiae deletion strains, locus YLR370C, strain arc18, active compounds read low 0.922 | S. cerevisiae deletion strains, locus YMR125W, strain sto1, active compounds read low 0.932 | S. cerevisiae deletion strains, locus YNL183C, strain NPR1, active compounds read low 0.874 | S. cerevisiae deletion strains, locus YNL250W, strain rad50, active compounds read low 0.921 | S. cerevisiae deletion strains, locus YOL012C, strain htz1 0.926 | S. cerevisiae deletion strains, locus YOR231W, strain MKK1, active compounds read low 0.991 | S. cerevisiae deletion strains, locus YOR316C, strain cot1, active compounds read low 0.925 | S. cerevisiae deletion strains, locus YPL106C, strain sse1, active compounds read low 1.05 | S. cerevisiae deletion strains, locus YPL256C, strain CLN2, active compounds read low 1.02 | S. cerevisiae deletion strains, locus YPR141C, strain kar3, active compounds read low 0.94
